Activity calls are given as the source filed them. Unless noted, the rule behind the calls is not given here.
What was measured:
[1] = compound effects on lung adenocarcinoma cell viability – A549, calcein-AM fluorescence, 48 h, basal, profiling panel (AID 1162); details: higher = more signal; note: test concentration not given here
[2] = compound effects on differentiated 3T3-L1 adipocyte viability – cell-based, 3T3-L1 adipocytes, calcein-AM fluorescence, 48 h, basal, profiling panel (AID 1163); details: 3T3-L1 adipocytes viability, higher = more signal; note: test concentration not given here
[3] = compound effects on hepatocellular carcinoma cell viability – HepG2, calcein-AM fluorescence, 48 h, basal, profiling panel (AID 1164); details: higher = more signal; note: test concentration not given here
[4] = compound effects on multiple myeloma cell viability – MM1S, calcein-AM fluorescence, 48 h, basal, profiling panel (AID 1165); details: higher = more signal;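 note: viability of MM1S multiple myeloma cells under basal unstimulated conditions; test concentration not given here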
[5] = calcein-AM signal in unstimulated myeloma cells – cell-based, calcein-AM fluorescence, 48 h, PK04 Diversity Set, profiling panel (AID 1166); details: RPMI8226 myeloma viability, higher = more signal;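 note: cells grown under basal conditions without added stimulus; test concentration not given here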
[6] = JC-1 mitochondrial signal, unstimulated HepG2 cells – cell-based, JC-1 fluorescence, 24 h, 100 nL compound, profiling panel (AID 1167); details: HepG2 mitochondrial potential, higher = more signal; note: test concentration not given here
[7] = JC-1 mitochondrial signal, unstimulated adipocytes – cell-based, JC-1 fluorescence, 3T3-L1 adipocytes, 24 h, 100 nL compound, profiling panel (AID 1168); details: JC-1 mitochondrial fluorescence, higher = more signal, called active from +8 up or from −8 down; note: test concentration not given here
[8] = JC-1 mitochondrial signal, unstimulated myeloma cells – cell-based, JC-1 fluorescence, RPMI8226, 24 h, 100 nL compound, profiling panel (AID 1169); details: JC-1 mitochondrial potential fluorescence, higher = more signal; note: test concentration not given here
[9] = JC-1 mitochondrial signal, unstimulated MM1S myeloma – cell-based, JC-1 fluorescence, 24 h, 100 nL compound, profiling panel (AID 1170); details: MM1S mitochondrial potential, higher = more signal; note: test concentration not given here
[10] = resazurin metabolic signal in A549 cells – cell-based, resazurin fluorescence, 24 h, PK04 Diversity Set, profiling panel (AID 1171); details: A549 viability, higher = more signal, called active from +8 up or from −8 down; note: test concentration not given here
[11] = resazurin metabolic signal in HepG2 cells – cell-based, resazurin fluorescence, 24 h, PK04 Diversity Set, profiling panel (AID 1172); details: HepG2 viability, higher = more signal; note: test concentration not given here
[12] = budding yeast growth changes without added modifier – OD600, strain BY4716, 24 h, basal condition, primary screen (AID 1173); details: S. cerevisiae BY4716 growth, OD600, 24 h; higher = more signal, called active from +8 up or from −8 down
[13] = viability profiling in MM1S myeloma cells – cell-based, resazurin fluorescence, basal, 24 h, PK04 Diversity Set, profiling panel (AID 1174); details: higher = more signal, called active from +8 up or from −8 down; note: test concentration not given here
[14] = target: Dihydroorotate dehydrogenase (quinone), mitochondrial (Plasmodium falciparum (isolate 3D7)) (UniProt Q08210); experiment: inhibition of P. falciparum DHODH – biochemical, C-terminal His tag, absorbance 600 nm, primary screen (AID 1175); details: PfDHODH enzyme, DCIP absorbance 600 nm; higher = more signal, called active from +8 up or from −8 down;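 note: recombinant parasite enzyme with a five histidine tag at its C terminus; test concentration not given here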
Chain of Dihydroorotate dehydrogenase (quinone), mitochondrial (Plasmodium falciparum (isolate 3D7)) (Q08210 whole entry, looked up): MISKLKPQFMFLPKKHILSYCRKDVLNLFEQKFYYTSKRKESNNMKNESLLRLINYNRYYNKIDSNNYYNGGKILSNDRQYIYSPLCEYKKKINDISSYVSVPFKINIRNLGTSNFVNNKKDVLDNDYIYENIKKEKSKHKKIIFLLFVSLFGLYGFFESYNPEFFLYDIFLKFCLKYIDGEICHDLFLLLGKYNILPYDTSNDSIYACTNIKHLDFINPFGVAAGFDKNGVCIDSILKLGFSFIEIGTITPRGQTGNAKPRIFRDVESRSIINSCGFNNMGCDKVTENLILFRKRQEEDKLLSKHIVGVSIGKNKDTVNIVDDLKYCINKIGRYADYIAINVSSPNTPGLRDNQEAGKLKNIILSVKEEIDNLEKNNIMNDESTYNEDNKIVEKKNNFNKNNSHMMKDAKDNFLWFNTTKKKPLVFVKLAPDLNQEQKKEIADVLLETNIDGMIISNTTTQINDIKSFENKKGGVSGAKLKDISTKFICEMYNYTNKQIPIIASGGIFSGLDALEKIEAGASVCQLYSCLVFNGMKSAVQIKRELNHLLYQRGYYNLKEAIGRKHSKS

[15] = inhibition of PAO1 biofilm formation – strain PAO1, LB-PBS medium, absorbance 600 nm, primary screen (AID 1176); note: test concentration not given here; details: P. aeruginosa PAO1 growth/biofilm, A600, 12 h; higher = more signal
[16] = growth modulation of vineyard yeast isolate – strain RM11-1a, OD600, basal, 24 h, primary screen (AID 1177);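 note: cultures grown under basal conditions with no added stressor; test concentration not given here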; details: S. cerevisiae RM11-1a growth, OD600, 24 h; higher = more signal, called active from +8 up or from −8 down
[17] = growth of efflux-deficient E. coli DRC39 – strain DRC39, OD650, 24 h, E. coli filamentation inducers, primary screen (AID 1178);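 note: growth measured as culture turbidity by optical density at 650 nm; test concentration not given here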; details: E. coli DRC39 acrAB, higher = more signal, called active from +8 up or from −8 down
[18] = growth of efflux-deficient E. coli DRC39 – strain DRC39, OD650, 48 h, E. coli filamentation inducers, primary screen (AID 1179);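 note: screen aims at cell division blockers that make cells filament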; details: E. coli DRC39 delta-acrAB growth, higher = more signal, called active from +8 up or from −8 down
[19] = viability profiling in RPMI8226 myeloma cells – cell-based, resazurin fluorescence, basal, 24 h, PK04 Diversity Set, profiling panel (AID 1180); details: higher = more signal;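 note: RPMI8826 multiple myeloma cell line at 5000 cells per well; test concentration not given here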
[20] = target: E3 ubiquitin-protein ligase XIAP (Homo sapiens) (UniProt P98170); experiment: small molecules binding XIAP protein – biophysical, small-molecule microarray, fluorescence 635 nm, primary screen (AID 1181); details: higher = more signal;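 note: score merges 667 nm emission and signal to noise over triplicate slides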
Chain of E3 ubiquitin-protein ligase XIAP (Homo sapiens) (P98170 whole entry, looked up): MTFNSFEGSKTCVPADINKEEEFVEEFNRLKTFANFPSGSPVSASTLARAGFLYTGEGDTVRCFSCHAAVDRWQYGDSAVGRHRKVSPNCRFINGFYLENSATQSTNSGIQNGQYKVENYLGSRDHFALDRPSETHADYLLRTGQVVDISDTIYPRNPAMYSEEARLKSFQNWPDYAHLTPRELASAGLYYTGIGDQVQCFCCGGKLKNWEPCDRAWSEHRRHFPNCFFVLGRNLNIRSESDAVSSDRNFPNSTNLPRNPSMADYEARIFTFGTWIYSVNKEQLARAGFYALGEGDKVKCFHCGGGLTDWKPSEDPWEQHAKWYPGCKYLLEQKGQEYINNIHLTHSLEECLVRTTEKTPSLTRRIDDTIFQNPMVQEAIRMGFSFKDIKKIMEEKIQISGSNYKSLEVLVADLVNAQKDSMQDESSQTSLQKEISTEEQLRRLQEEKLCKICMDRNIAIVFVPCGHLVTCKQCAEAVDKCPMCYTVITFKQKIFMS

Compound	z-score [1]	z-score [2]	z-score [3]	z-score [4]	z-score [5]	z-score [6]	z-score [7]	z-score [8]	z-score [9]	z-score [10]	z-score [11]	z-score [12]	z-score [13]	composite z-score [14]	z-score [15]	z-score [16]	z-score [17]	z-score [18]	z-score [19]	composite z-score [20]
Cc1cc(C)cc(N2C(=O)CSC2c2cccc([N+](=O)[O-])c2)c1 (stereo not given)	0.377	-0.28	0.0887	1.22	0.699	1.43	0.786 (inactive)	-0.445	-0.541	-0.661 (inactive)	-0.654	-0.899 (inactive)	-1.81 (inactive)	-1.39 (inactive)	-0.242 (inactive)	0.265 (inactive)	0.837 (inactive)	0.384 (inactive)	-0.341	0.0808
COC(=O)c1c(CC[C@@H](CO)NC(=O)N2CCC[C@H]2Cn2cc(Cc3ccccc3)nn2)oc(C(C)=O)c1C(=O)OC	-0.105	-0.25	-0.904	0.823	-1.41	-0.123	-0.0157 (inactive)	0.127	-0.236	0.435 (inactive)	0.448	-1.36 (inactive)	-0.362 (inactive)	-0.378 (inactive)	-1.27 (inactive)	-0.245 (inactive)	0.745 (inactive)	0.312 (inactive)	-0.394	0
COC(=O)c1nc2oc1CC[C@@H](CO)NC(=O)N(C)Cc1cnnn1C[C@H](Cc1ccccc1)NC2=O	0.0656	-0.65	0.537	1.01	0.529	0.912	1.25 (inactive)	-0.912	-0.511	0.634 (inactive)	0.841	-1.07 (inactive)	1.09 (inactive)	-0.288 (inactive)	0.383 (inactive)	0.477 (inactive)	0.218 (inactive)	1.12 (inactive)	1.47	-0.148
CC(C)(C)N1CC=CC23O[C@@H]4C=CCOC(=O)[C@@H]4[C@H]2C(=O)N(CCCCCCO)[C@@H]3C1=O (stereo not given in full)	-0.127	-0.739	-0.165	1.53	0.0749	-0.403	0.567 (inactive)	0.799	-0.112	-0.0435 (inactive)	-0.303	-0.093 (inactive)	0.448 (inactive)	-0.817 (inactive)	-0.608 (inactive)	-0.957 (inactive)	0.226 (inactive)	0.254 (inactive)	0.29	0.0385
CC(C)[Si](C#C[Si](C(C)C)(C(C)C)C(C)C)(O[C@H](C)c1cn([C@H](CO)Cc2ccccc2)nn1)C(C)C	1.11	-0.355	0.341	-2.37	0.482	0.376	0.727 (inactive)	0.362	-0.156	0.637 (inactive)	0.967	0.427 (inactive)	0.786 (inactive)	-0.487 (inactive)	1.01 (inactive)	-0.504 (inactive)	1.17 (inactive)	1.19 (inactive)	1.04	0.0484
COc1ccc(C#Cc2ccc3c(c2)[C@]2(C(=O)N3)[C@H](c3ccc(O)cc3)N3[C@H](c4ccccc4)[C@H](c4ccccc4)OC(=O)[C@H]3[C@@H]2C(=O)O)cc1	-0.884	0.943	0.127	-2.24	-2.2	-3.68	-0.742 (inactive)	-0.28	-0.361	0.344 (inactive)	0.275	-1.16 (inactive)	0.504 (inactive)	-2.78 (inactive)	1.15 (inactive)	0.0708 (inactive)	0.355 (inactive)	-0.341 (inactive)	0.801	0.126
CN(C)c1ccc(C(O)C2C=CC3C(=O)N(c4ccccc4)C(=O)C3N2Nc2ccc([N+](=O)[O-])cc2)cc1 (stereo not given)	-0.455	-1.25	0.583	-0.676	-0.215	-1.01	-2.19 (inactive)	-0.296	-0.907	-0.272 (inactive)	-0.529	-0.491 (inactive)	-0.96 (inactive)	0.835 (inactive)	0.617 (inactive)	0.706 (inactive)	-0.876 (inactive)	-0.914 (inactive)	-1.41	-0.359
N#Cc1ccc(NN2C(C(O)c3ccc(F)cc3)C=CC3C(=O)N(c4ccccc4)C(=O)C32)cc1 (stereo not given)	-0.518	-0.877	0.211	-0.453	-1.33	-1.58	-0.311 (inactive)	0.321	0.153	0.133 (inactive)	-0.587	-0.0167 (inactive)	-0.388 (inactive)	0.37 (inactive)	0.695 (inactive)	0.222 (inactive)	-1.06 (inactive)	-0.405 (inactive)	-0.67	0.0651
COC(=O)[C@@]1(Cc2ccc(F)cc2)[C@H]2c3cc(C(=O)N(C)C)n(CCc4ccc(O)c(OC)c4)c3C[C@H]2CN1C(=O)c1ccccc1	0.558	-0.306	0.364	-0.254	-0.364	-0.27	-0.763 (inactive)	-0.266	0.564	-0.905 (inactive)	-0.275	0.358 (inactive)	-0.0883 (inactive)	0.124 (inactive)	-0.263 (inactive)	0.898 (inactive)	-0.952 (inactive)	-0.574 (inactive)	0.28	-0.196

— PubChem BioAssay
